According to PubChem BioAssay (NCATS):
Results filed as inconclusive are left out. Active and inactive are the calls of the source. Unless noted, the call rests on the fitted dose curve; in most records, active means well fitted curve in the direction sought with a large enough effect; inconclusive means small, poorly fitted or top-dose-only effect, or another doubt; inactive means no such curve, though single readings can be large; an effect the other way counts as inactive or inconclusive.

Key:
[1] = target: Endonuclease 4 (Escherichia coli (strain K12)) (UniProt P0A6C1); assay: Counterscreen for APE1 Inhibitors: qHTS Validation Assay for Inhibitors of Endonuclease IV (AID 1708); further: on the % scale 0 is the no-effect control and ±100 the full control effect; details: E. coli endonuclease IV, DNA cleavage fluorescence; series mostly up to 57.1 µM
Summary of the method: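 Concentration-response counterscreen run identically to the APE1 assay: 15 min room-temperature preincubation of 2 nM enzyme with compound, reaction started with 50 nM quenched abasic DNA, progress taken from kinetic fluorescence.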

[2] = qHTS for differential inhibitors of proliferation of Plasmodium falciparum line 7G8 (AID 1815); details: Plasmodium falciparum 7G8 proliferation inhibition; series mostly up to 28.7 µM;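 further: parasite growth measured after three days of incubation; plate controls were vehicle wells for no effect and reference inhibitor wells for full effect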
[3] = qHTS for differential inhibitors of proliferation of Plasmodium falciparum line GB4 (AID 1816); details: Potency: Plasmodium falciparum GB4 proliferation inhibition; series mostly up to 28.7 µM;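 further: parasite growth measured after 72 h incubation; 0% = vehicle DMSO and -100% = reference inhibitor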
[4] = qHTS for differential inhibitors of proliferation of Plasmodium falciparum line D10 (AID 1877); details: series mostly up to 28.7 µM;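 further: parasites grown with compound for 72 h before DNA staining; plate controls were vehicle wells for no effect and reference inhibitor wells for full effect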
[5] = qHTS for differential inhibitors of proliferation of Plasmodium falciparum line Dd2 (AID 1882); details: Potency: Plasmodium falciparum Dd2 proliferation inhibition; series mostly up to 28.7 µM;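 further: plate controls were DMSO vehicle for no effect and 0.29 µM artemisinin for full effect; nearly all actives have a fitted effect of over 65% in size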
Summary of the method: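 Dd2-infected erythrocytes (0.3% parasitemia, 2.5% hematocrit final) incubated with compound 72 h at 37 C, 5% CO2; lysed with saponin/Triton buffer containing SYBR Green I, incubated overnight in the dark, then read by fluorescence (485/535 nm). Normalized to 0.29 uM artemisinin and DMSO.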

[6] = target: Ferritin light chain (Equus caballus) (UniProt P02791); assay: qHTS Validation Assay for Identification of Novel General Anesthetics (AID 2323); details: horse apoferritin, anesthetic-site fluorescent probe displacement; series mostly up to 76.9 µM; further: on the % scale 0 is the no-effect control and ±100 the full control effect
Summary of the method: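 Competitive displacement of profluorescent 1-aminoanthracene (1-AMA, 50% saturated solution in PBS) from 10 uM horse-spleen apoferritin. Compounds incubated 10 min at room temperature; fluorescence read at 380 nm excitation/535 nm emission, normalized to free 1-AMA and complex, fitted with four-parameter Hill equation.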

[7] = target: ATP-dependent DNA helicase Q1 (Homo sapiens) (UniProt P46063); assay: qHTS Validation Assay for Inhibitors of RecQ-Like Dna Helicase 1 (RECQ1) (AID 2353); details: recombinant RECQ1 helicase DNA unwinding assay; series mostly up to 25.6 µM;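 further: plate controls were DMSO vehicle for no effect and enzyme-free control for full effect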
Summary of the method: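 50 nM RECQ1T1 preincubated 15 min with compound in Tris pH 8.0 buffer with MgCl2, DTT, Tween-20 and 2.5 ug/ml poly(dI-dC); started with 200 nM TAMRA/BHQ-2 forked duplex and 2 mM ATP. Unwinding read as fluorescence (525/598 nm), two reads 2 h apart.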

[8] = target: RecQ-like DNA helicase BLM (Homo sapiens) (UniProt P54132); assay: qHTS Validation Assay for Inhibitors of Bloom's syndrome helicase (BLM) (AID 2364); details: BLM helicase DNA unwinding, fluorescence, in vitro; series mostly up to 57.1 µM;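 further: plate controls were DMSO vehicle for no effect and enzyme-free control for full effect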
Summary of the method: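 BLM 50 nM in 25 mM Tris-HCl pH 8.0, 5 mM NaCl, 2 mM MgCl2, 1 mM DTT, 0.01% Tween-20, 2.5 ug/ml poly(dI-dC); 15 min cpd preinc, RT. Start: 200 nM forked DNA + 2 mM ATP (final). TAMRA read, 2 reads 2 h apart.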

[9] = Validation screen for small molecules that induce DNA re-replication in MCF 10A normal breast cells (AID 463097); details: MCF 10A cells, DNA re-replication phenotype imaging; series mostly up to 46.1 µM; further: 0% is about no effect; nearly all actives have a fitted effect of over 60% in size
Summary of the method: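 Readout: Hoechst nuclear fluorescence intensity, 405 ex / 500-530 em, by scanning plate imager; re-replication scored as increase in nuclei with elevated DNA content. Cells exposed to compound 48 hr, 37 C, 5% CO2 beforehand.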

[10] = Quantitative high throughput screen for delayed death inhibitors of the malarial parasite plastid, 96 hour incubation (AID 488745); details: Plasmodium falciparum growth; series mostly up to 28.7 µM; further: on the % scale 0 is the no-effect control and ±100 the full control effect; nearly all actives have a fitted effect of over 70% in size
Summary of the method: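 Luciferase-expressing P. falciparum in erythrocytes (2% hematocrit, 0.1% parasitemia) incubated with compound for 96 h at 37 C, 5% CO2, in RPMI 1640 with 0.5% Albumax. Growth inhibition read as decreased luminescence.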

[11] = Quantitative high throughput screen for delayed death inhibitors of the malarial parasite plastid, 48 hour incubation (AID 488752); details: Plasmodium falciparum growth; series mostly up to 28.7 µM; further: on the % scale 0 is the no-effect control and ±100 the full control effect; nearly all actives have a fitted effect of over 65% in size
Summary of the method: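 Erythrocytes infected with firefly luciferase-expressing P. falciparum (2% hematocrit, 0.1% parasitemia) cultured with compound for 48 h at 37 C, 5% CO2, in RPMI 1640/0.5% Albumax. Growth inhibition read as loss of luminescence.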

[12] = target: M-phase phosphoprotein 8 (Homo sapiens) (UniProt Q99549); assay: qHTS Validation Assay for Inhibitors for MPP8 Chromodomain Interactions with Methylated Histone Tails (AID 488949); details: AlphaScreen MPP8 binding to H3K9me3 peptide; series mostly up to 114 µM;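 further: AlphaScreen signal from MPP8 chromodomain bound to biotinylated H3K9me3 peptide; top concentration of the series differs between compounds; on the % scale 0 is the no-effect control and ±100 the full control effect; nearly all actives have a fitted effect of over 55% in size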
Summary of the method: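 MPP8 (50 nM) was preincubated with biotinylated H3(1-18)K9me3 peptide (50 nM) in PBS pH 7.4, 0.01% Tween-20 for 30 min at room temperature, then with compounds for 30 min; binding was detected by AlphaScreen.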

[13] = target: Transient receptor potential cation channel subfamily V member 1 (Homo sapiens) (UniProt Q8NER1); assay: HTS Assay for Compounds that Act as Enhancers of the Vanilloid Receptor 1 (AID 488979); details: TRPV1-expressing cells, enhancer of channel activity, stimulated with capsaicin at EC20; series mostly up to 41.7 µM; further: 0% is about no effect
Summary of the method: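 TRPV1-expressing cells loaded with Fluo-8 calcium dye; compounds added and calcium influx read kinetically for 3 min (agonist phase), then capsaicin at EC20 added and read 2 min more for enhancement. Fluorescence ex 480/em 520 nm.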

[14] = target: Thyrotropin receptor (Homo sapiens) (UniProt P16473); assay: qHTS Assay for Antagonists of the Thyroid Stimulating Hormone Receptor (AID 488980); details: TSHR-expressing cells, cAMP antagonist read-out; series mostly up to 57.5 µM; further: 0% is about no effect
Summary of the method: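 HEK293 cells transfected with human TSHR, suspended in HEPES-buffered HBSS with 70 uM RO 20-1724, were treated with compounds plus TSH at EC80 (4 nM final). cAMP was measured by competitive HTRF (cryptate anti-cAMP antibody, cAMP-d2 acceptor).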

[15] = target: Thyrotropin-releasing hormone receptor (Homo sapiens) (UniProt P34981); assay: qHTS for Small Molecule Agonists and Allosteric Enhancers of Human TRH Receptor: Validation Screen for Agonists (AID 493127;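 active means calcium activation more than 3 SD above the typical response in the agonist read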; further: 0% is about no effect); details: TRH receptor agonist cell assay; at 2 µM; active compounds read high
Summary of the method: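 TRHR cells loaded with fluo-8 calcium dye; FDSS kinetic fluorescence (Ex 480/Em 530) read at 1 s/cycle after 23 nL compound addition. Agonist-mode calcium response recorded before the 10 nM TRH (EC20) addition.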

[16] = target: Galactokinase (Homo sapiens) (UniProt P51570); assay: qHTS Validation Assay for Inhibitors of Human Galactokinase (GALK) (AID 493189); details: purified human GALK enzyme activity, qHTS 7-point titration; series mostly up to 57.5 µM; further: 0% is about no effect
Summary of the method: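 GALK (5 nM) with 35 uM ATP and 100 uM galactose in HEPES pH8.0, MgCl2, NaCl, DTT, BSA; 1 h at room temperature. Residual ATP read by Kinase-Glo Plus luminescence after 10 min.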

[17] = Validation screen for small molecules that induce DNA re-replication in SW480 colon adenocarcinoma cells (AID 504364); details: DNA re-replication phenotype (high-content imaging); series mostly up to 46.1 µM; further: 0% is about no effect
Summary of the method: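 SW480 cells (250/well) exposed 48 h at 37 C, 5% CO2, then Hoechst-stained 40 min. Nuclear DNA content imaged by fluorescence scanning (405 nm excitation, 500-530 nm emission); re-replication scored as increased nuclei with elevated intensity.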

[18] = test system: Zika virus NS2B-NS3 protease; assay: Primary screen GU AMC qHTS for Zika virus inhibitors (AID 1347154); details: Zika NS2B-NS3 unlinked protease, AMC fluorogenic substrate; series mostly up to 54.1 µM;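 further: 0% = no-inhibitor control and -100% = no-enzyme control; nearly all actives have a fitted effect of over 70% in size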
Summary of the method: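 Unlinked Zika NS2B hydrophilic domain/NS3 protease domain noncovalent complex (25 nM final) in 10 mM Tris-HCl pH 8.0, 0.01% Tween 20, with AMC peptide substrate. Fluorescence (ex 340, em 450 nm) change over 15 min, room temperature; percent inhibition fitted to 4-parameter Hill equation.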

[19] = Primary qHTS for small molecule stabilizers of the endoplasmic reticulum resident proteome: Secreted ER Calcium Modulated Protein (SERCaMP) assay (AID 1508630); details: SH-SY5Y GLuc-SERCaMP (Gaussia luciferase released on ER calcium loss) secretion, thapsigargin, luminescence; series mostly up to 38.4 µM; further: on the % scale 0 is the no-effect control and ±100 the full control effect
Summary of the method: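 GLuc-SERCaMP-expressing SH-SY5Y cells, pretreated 16 h with compound, are challenged with thapsigargin to empty ER calcium stores; after 4 h, coelenterazine is added directly to the medium and luminescence is imaged.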

ATP-dependent DNA helicase Q1 (Homo sapiens), sequence (P46063 whole entry, looked up): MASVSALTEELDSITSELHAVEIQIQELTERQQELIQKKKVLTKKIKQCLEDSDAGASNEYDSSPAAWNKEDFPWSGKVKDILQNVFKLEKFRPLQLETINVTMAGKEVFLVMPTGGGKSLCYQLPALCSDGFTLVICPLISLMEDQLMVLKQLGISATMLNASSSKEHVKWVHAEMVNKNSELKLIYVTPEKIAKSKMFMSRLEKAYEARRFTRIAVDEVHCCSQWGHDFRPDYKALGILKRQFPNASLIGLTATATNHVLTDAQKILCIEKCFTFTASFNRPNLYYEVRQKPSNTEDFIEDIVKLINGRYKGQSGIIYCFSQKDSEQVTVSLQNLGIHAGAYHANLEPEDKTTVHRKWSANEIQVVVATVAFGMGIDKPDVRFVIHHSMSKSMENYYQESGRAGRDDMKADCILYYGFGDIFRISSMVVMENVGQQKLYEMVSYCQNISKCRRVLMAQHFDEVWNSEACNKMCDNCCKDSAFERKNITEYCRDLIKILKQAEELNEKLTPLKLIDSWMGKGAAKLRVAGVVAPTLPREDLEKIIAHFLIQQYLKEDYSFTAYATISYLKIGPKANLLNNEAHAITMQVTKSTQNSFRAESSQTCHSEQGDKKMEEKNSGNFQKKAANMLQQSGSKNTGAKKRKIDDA
RecQ-like DNA helicase BLM (Homo sapiens), sequence (P54132 whole entry, looked up): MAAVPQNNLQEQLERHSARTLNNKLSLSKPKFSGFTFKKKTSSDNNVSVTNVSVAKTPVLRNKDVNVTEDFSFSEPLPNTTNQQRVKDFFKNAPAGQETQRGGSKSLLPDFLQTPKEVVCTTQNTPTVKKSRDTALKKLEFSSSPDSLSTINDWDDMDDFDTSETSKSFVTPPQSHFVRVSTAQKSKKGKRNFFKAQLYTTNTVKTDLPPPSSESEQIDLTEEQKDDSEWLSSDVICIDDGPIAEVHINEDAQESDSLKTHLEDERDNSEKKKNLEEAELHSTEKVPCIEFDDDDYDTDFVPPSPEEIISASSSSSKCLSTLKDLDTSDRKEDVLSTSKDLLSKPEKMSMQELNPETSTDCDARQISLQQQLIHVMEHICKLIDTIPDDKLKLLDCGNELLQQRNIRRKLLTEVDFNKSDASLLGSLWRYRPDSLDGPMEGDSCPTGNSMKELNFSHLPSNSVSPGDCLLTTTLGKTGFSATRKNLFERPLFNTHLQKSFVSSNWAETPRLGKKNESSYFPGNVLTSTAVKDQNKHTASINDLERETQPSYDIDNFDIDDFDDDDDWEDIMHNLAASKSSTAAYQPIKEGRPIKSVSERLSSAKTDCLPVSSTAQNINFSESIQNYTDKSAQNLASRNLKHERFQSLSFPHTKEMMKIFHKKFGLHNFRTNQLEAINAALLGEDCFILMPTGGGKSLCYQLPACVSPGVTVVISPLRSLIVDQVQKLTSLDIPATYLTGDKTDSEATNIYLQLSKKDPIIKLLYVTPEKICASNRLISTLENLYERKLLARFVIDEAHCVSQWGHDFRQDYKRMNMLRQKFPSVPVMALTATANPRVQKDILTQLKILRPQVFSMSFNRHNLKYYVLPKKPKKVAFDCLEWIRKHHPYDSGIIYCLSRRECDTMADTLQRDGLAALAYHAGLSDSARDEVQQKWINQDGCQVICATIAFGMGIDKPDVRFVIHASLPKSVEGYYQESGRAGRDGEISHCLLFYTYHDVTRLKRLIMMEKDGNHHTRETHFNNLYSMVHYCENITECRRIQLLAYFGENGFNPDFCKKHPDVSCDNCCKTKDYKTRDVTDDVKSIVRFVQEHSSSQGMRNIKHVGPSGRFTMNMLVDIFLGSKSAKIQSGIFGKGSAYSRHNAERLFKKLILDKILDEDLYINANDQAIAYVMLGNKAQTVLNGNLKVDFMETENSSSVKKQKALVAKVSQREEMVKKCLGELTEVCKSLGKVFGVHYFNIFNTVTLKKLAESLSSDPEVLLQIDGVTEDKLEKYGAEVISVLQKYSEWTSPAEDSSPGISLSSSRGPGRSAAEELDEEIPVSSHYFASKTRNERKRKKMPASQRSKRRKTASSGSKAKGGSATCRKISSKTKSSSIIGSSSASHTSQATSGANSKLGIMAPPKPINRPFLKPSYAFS
Galactokinase (Homo sapiens), sequence (P51570 whole entry, looked up): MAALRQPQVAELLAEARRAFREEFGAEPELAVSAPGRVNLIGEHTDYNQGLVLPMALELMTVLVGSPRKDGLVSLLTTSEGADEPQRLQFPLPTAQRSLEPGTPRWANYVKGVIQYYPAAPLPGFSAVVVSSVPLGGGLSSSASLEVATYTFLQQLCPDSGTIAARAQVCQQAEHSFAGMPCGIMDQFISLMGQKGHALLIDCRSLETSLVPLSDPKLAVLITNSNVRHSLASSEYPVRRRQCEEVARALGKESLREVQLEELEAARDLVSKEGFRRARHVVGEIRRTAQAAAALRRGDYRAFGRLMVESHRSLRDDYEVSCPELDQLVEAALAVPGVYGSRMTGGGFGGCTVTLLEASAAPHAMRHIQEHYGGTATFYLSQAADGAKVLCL
M-phase phosphoprotein 8 (Homo sapiens), sequence (Q99549 whole entry, looked up): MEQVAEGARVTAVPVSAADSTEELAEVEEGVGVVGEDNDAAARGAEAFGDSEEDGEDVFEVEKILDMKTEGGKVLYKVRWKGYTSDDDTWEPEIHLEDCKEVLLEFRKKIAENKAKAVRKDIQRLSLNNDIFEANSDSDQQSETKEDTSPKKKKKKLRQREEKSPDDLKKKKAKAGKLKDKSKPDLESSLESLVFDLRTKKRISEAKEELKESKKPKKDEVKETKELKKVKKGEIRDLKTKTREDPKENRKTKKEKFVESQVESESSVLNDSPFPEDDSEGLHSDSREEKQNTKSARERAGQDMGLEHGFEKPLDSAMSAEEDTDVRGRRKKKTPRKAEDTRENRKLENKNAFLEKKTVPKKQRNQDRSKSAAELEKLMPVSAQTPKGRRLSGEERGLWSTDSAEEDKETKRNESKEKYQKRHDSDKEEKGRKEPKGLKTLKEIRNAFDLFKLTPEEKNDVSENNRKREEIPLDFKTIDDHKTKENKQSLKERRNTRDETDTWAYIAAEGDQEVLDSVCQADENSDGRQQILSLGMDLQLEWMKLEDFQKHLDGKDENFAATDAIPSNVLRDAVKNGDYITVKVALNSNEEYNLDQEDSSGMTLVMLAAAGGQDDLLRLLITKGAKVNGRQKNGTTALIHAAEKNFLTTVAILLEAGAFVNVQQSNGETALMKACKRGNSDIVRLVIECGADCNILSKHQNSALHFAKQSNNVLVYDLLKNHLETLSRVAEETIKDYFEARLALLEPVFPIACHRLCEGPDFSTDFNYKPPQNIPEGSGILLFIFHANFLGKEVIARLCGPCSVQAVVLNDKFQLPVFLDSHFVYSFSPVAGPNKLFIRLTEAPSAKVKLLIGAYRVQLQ
Thyrotropin-releasing hormone receptor (Homo sapiens), sequence (P34981 whole entry, looked up): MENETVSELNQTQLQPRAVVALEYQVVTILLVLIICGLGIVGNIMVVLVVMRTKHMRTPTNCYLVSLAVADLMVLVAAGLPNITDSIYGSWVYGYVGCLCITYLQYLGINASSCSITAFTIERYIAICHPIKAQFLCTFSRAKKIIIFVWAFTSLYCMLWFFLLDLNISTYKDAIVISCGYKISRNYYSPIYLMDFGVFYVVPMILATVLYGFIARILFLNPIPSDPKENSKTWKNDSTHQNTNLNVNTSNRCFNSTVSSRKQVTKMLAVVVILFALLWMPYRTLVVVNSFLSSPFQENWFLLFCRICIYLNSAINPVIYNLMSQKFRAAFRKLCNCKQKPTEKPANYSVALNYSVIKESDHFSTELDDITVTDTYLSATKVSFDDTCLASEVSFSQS
Thyrotropin receptor (Homo sapiens), sequence (P16473 whole entry, looked up): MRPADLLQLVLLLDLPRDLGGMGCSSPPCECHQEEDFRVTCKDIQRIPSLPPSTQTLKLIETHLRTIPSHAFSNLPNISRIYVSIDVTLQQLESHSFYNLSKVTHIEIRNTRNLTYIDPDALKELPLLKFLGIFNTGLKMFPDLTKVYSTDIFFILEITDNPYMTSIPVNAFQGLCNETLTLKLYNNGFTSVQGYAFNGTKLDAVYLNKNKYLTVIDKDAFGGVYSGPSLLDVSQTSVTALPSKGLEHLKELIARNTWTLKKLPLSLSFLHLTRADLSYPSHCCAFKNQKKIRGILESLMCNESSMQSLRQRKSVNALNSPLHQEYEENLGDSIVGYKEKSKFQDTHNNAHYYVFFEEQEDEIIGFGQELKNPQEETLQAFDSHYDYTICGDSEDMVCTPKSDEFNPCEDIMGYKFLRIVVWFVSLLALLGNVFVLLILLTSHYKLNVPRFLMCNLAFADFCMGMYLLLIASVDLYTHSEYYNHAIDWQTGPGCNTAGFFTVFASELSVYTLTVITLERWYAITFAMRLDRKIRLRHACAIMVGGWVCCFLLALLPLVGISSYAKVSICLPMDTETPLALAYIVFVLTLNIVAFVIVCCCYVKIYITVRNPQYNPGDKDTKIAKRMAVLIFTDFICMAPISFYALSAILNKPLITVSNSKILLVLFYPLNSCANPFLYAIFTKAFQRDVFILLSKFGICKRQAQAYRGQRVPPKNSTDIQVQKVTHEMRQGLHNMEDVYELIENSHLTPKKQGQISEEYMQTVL
Ferritin light chain (Equus caballus), sequence (P02791 2-175 limits assumed): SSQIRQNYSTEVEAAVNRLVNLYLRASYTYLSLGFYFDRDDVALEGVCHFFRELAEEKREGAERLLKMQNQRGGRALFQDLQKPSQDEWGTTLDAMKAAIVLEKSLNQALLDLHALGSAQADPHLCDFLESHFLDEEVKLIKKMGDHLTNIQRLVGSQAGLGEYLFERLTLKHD

Cn1cnc2c(NC3CCCC3)ncnc21
inactive: Potency [1] | Potency [2] | Potency [3] | Potency [4] | Potency [5] | outcome [6] | Potency [7] | Potency [8] | Potency [9] | Potency [10] | Potency [11] | Potency [12] | outcome [13] | outcome [14] | activation [15] 0.875% | outcome [16] | outcome [17] | Potency [18] | Potency [19]
